# From PubChem BioAssay
# Compounds with a hit are over-represented: about 19% of the library has one in this group of screens.
# MCF10A rerep = induces DNA re-replication in MCF 10a normal breast cells. MCF 10A DNA re-replication, Hoechst nuclear intensity, 48 h. Potency, µM (doses to about 46.1 µM), without a hit: at the highest dose activity, positive = re-replication, actives largely listed as activators. actives 2.9% (n = 350,000). AID 624296; note: potency is the fitted concentration of half-maximal effect; % of control where 0% means no effect; nearly all actives have a fitted effect of over 50% in size
# IL-1B inflam inh = blocks inflammasome-driven IL-1 beta release | THP-1 LPS/ATP IL-1B secretion, AlphaLISA, 16 h; stronger effect = lower value | activity change, % at 57.5 µM | actives 4.7% (n = 360,000) | AID 743279; in the data active = activity change below about -50%; inconclusive = mostly about -30% to -49%; note: % is set by controls: 0 for no effect and ±100 for the full control effect
#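 THP-1 cells pretreated 1 hr with compounds (up to 57.5 uM final), then stimulated with LPS (250 ng/mL final) plus ATP (1.25 mM final); secreted IL-1B measured by AlphaLISA after 16 hr, decreased signal indicating inhibition.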
# BCR signal inh = inhibitors of chronic active B-cell receptor signaling; ABC-DLBCL IkBa-CBG/CBR reporter, luminescence ratio, 4 h; Potency, µM (top dose mostly 46.1 µM), inactives show at the highest dose activity change, negative = inhibition, usual class: inhibitors; actives 0.05% (n = 340,000); AID 493014; active = well fitted inhibition curve with a large enough effect in the signal ratio, with a control signal flat, not every such curve was filed as active; inconclusive = small, poorly fitted or top-dose-only effect, or effect the other way, or a change in a side signal; the % refers to the signal ratio;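 note: potency is the fitted concentration of half-maximal effect; plate controls were basal doxycycline-induced cells for no effect and cells given 10 µM MG132 for full effect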
#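 TMD8 human ABC-DLBCL cells with doxycycline-inducible IκBα–green luciferase fusion and unfused red luciferase, in 0.5% FBS medium; compounds up to 46 uM, 4 h at 37C. Green/red luminescence ratio, filter-overlap corrected, fitted to concentration-response curves.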
# SW480 rereplic = induces DNA re-replication in SW480 colon adenocarcinoma cells; Potency, µM (doses to about 46.1 µM), inactives show at the highest dose re-replication activation, hits mostly activators; SW480 DNA re-replication, Hoechst DNA content imaging, 48 h; actives 1.8% (n = 340,000); note: potency is the fitted concentration of half-maximal effect; % of control where 0% means no effect; nearly all actives have a fitted effect of over 55% in size
#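 250 cells/well; 23 nL cpd via pin tool; 48 hr, 37 C, 5% CO2; Hoechst 40 min; imager read of total nuclear intensity, ex 405/em 500-530 nm.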
# TDP1 cell CPT = growth inhibition of DT40 Tdp1-/-;hTDP1 cells with camptothecin (screen for TDP1 inhibitors); chicken DT40 Tdp1-/-;hTDP1 cells + 20 nM CPT, ATP luminescence, 48 h; Potency, µM (series often up to 46.2 µM), without a hit: at the highest dose activity change, negative = growth inhibition, hits mostly inhibitors; actives 12% (n = 420,000); note: potency is the fitted concentration of half-maximal effect; % is set by controls: 0 for no effect and ±100 for the full control effect; nearly all actives have a fitted effect of over 55% in size
#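 Chicken DT40 Tdp1-/- cells complemented with human TDP1, 400 cells/well, exposed to compounds plus 20 nM camptothecin for at least 48 h at 37 C; viability read as ATP content by CellTiter-Glo luminescence.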
# TDP1 cell noCPT = qHTS for Inhibitors of human tyrosyl-DNA phosphodiesterase 1 (TDP1): qHTS in cells in absence of CPT | DT40 Tdp1-/- hTDP1 cells, no CPT, ATP luminescence, 48 h | AID 686978, 2013 | Potency, µM (titrated, usually from 46.2 µM), for inactives: at the top dose activity change, negative = growth inhibition, actives largely listed as inhibitors | actives 15% (n = 420,000); note: potency is the fitted concentration of half-maximal effect; % is set by controls: 0 for no effect and ±100 for the full control effect; nearly all actives have a fitted effect of over 55% in size
#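 Cells were dispensed at 400 per well, compounds added by pin tool, plates incubated ≥48 hr at 37 °C, then CellTiter-Glo added for 30 min at room temperature before luminescence reading. Line: DT40 Tdp1-/- complemented with hTDP1; camptothecin omitted.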
# An asterisk follows results filed as active; ? = inconclusive; . = no result given; [ ] = dose if it differs, or a comment. Unless noted, calls come from the whole dose curve; as a rule, active = well fitted curve in the direction sought with a large enough effect; inconclusive = small, poorly fitted or top-dose-only effect, or another doubt; inactive = no such curve, though single readings can be large; an effect the other way counts as inactive or inconclusive.
SMILES,MCF10A rerep,IL-1B inflam inh,BCR signal inh,SW480 rereplic,TDP1 cell CPT,TDP1 cell noCPT
COC(=O)/C=C/C(=O)Nc1cccnc1,?,-5,?,21%,16µM*,?
O=C(C=C(C(=O)c1ccccc1)c1ccccc1)c1ccccc1,9%,?,.,?,23µM*,21µM*
Cc1ccccc1Nc1c(-c2cccc(N(C)C)c2)nc2ccc(Br)cn12,.,.,.,.,13µM*,23µM*
COc1ccc(NC(=O)CC2C(=O)N(Cc3ccccc3)C(=S)N2CCN2CCOCC2)cc1 (configuration not stated),10%,-9,2%,3%,?,?
CCc1ccc(C(C)NC(=O)C2(C)CC2(Br)Br)cc1 (configuration not stated),14%,-61*,?,-6%,-9%,-26%
O=S(=O)(O)Sc1ccccc1,.,-99*,.,.,23µM*,21µM*
Cc1c(C)n(Cc2ccccc2)c2ccc(C(=O)NC(C)c3ccccc3)cc12 (configuration not stated),.,.,.,.,16µM*,16µM*
O=C(CNc1ccc2c(c1)OCO2)N/N=C\c1cn(Cc2ccccc2)c2ccccc12,15%,-6,-1%,-9%,18µM*,23µM*
CCc1ccc(S(=O)(=O)c2nnn3c2nc(N2CCC(C)CC2)c2cc(Cl)ccc23)cc1,.,.,.,.,18µM*,10µM*
CC1Cc2ccccc2N1C(=O)CN(C)CC(=O)Nc1ccc(OC(F)(F)F)cc1 (configuration not stated),?,-9,-11%,-13%,15µM*,?
CC(=O)c1c(-c2ccccc2)c2cc([N+](=O)[O-])ccc2[nH]c1=O,1%,-11,0%,1%,?,15µM*
CCOc1ccccc1NC(=O)c1cc(-c2ccccn2)nc2ccccc12,?,?,-1%,?,21µM*,10µM*
CC(C(=O)Nc1ccccc1-c1ccccc1)N1CCN(Cc2ccccc2)CC1 (configuration not stated),18%,-54*,4%,-97%,?,?
CCOc1ccc(NC(=O)CN(C)C(=O)c2ccccc2CCc2ccccc2)cc1OCC,?,-14,2%,0%,21µM*,?
Cc1cc(C)cc(C(=O)N(Cc2nc(-c3ccc(Cl)cc3)no2)C(C)C)c1,.,.,.,.,21µM*,18µM*
COc1ccc(C(=O)C2CCCN(C(=O)c3csc(SC)n3)C2)cc1F (configuration not stated),.,3,.,.,?,?
CCn1c(C)nc2cc(S(=O)(=O)C(F)(F)F)ccc21,-2%,0,19%,-2%,?,16µM*
CC(C)(C)NC(=O)C(c1cccs1)N(CC1CCCO1)C(=O)c1ccc(-c2ccccc2)[nH]1 (configuration not stated),?,?,26%,?,23µM*,21µM*
CCC[C@@H](CN1CCC[C@H]1CN1C(N)=NC[C@H]1C(C)C)N1C[C@@H](Cc2ccccc2)N(CCCC2CCCC2)C1=N,?,-63*,-2%,-43%,?,16µM*
COc1ccc(C(=O)NNC(=O)COC(=O)c2sccc2C)cc1,12%,5,0%,-6%,1%,-12%
CSc1cccc(Nc2cc(C(=O)NCCCN(Cc3ccccc3)C(C)C)c3ccccc3n2)c1,.,.,?,.,5.8µM*,4.6µM*
Cc1cccc(NC(=O)C2CCCN(S(=O)(=O)c3c(C)n[nH]c3C)C2)c1 (configuration not stated),.,.,.,.,-6%,?
COc1ccccc1S(=O)(=O)N(C)C[C@H]1Oc2cc(Br)ccc2S(=O)(=O)N([C@@H](C)CO)C[C@H]1C,.,-14,.,.,29µM*,16µM*
Fc1ccc2cc(-c3ccccc3F)ncc2c1,-4%,56,-2%,13%,-6%,-21%
CC(C)C[C@H]1COc2cc(N3CC[C@H](O)C3)ccc2S(=O)(=O)N1,.,38,.,.,1%,-22%
SMILES,MCF10A rerep,IL-1B inflam inh,BCR signal inh,SW480 rereplic,TDP1 cell CPT,TDP1 cell noCPT
CCN1CCN(CCCNC(=O)C2CCCN(c3nc4c(C)cc(C)cc4s3)C2)CC1 (configuration not stated),13%,-14,?,7%,23µM*,21µM*
Cc1ccc(S(=O)(=O)CCC(=O)Nc2nnc(-c3ccc(F)cc3)o2)cc1,?,-59*,-7%,?,?,?
Cc1ccc(CSCCNS(=O)(=O)c2ccccc2)cc1,?,0,-5%,-3%,-23%,29µM*
CCc1nc2ccccc2n1CCCCOc1cccc(C)c1,.,.,.,.,?,23µM*
CC1=C(C(=O)Nc2ccc(C)cc2C)C(CC(C)C)n2nc(SCc3ccccc3C)nc2N1 (configuration not stated),.,.,.,.,10µM*,12µM*
CCN(C(=O)c1cc2cc(Br)cc(OC)c2oc1=O)c1ccccc1,.,.,.,.,-8%,-30%
CCCCC[C@H](O)/C=C/[C@@H]1[C@@H](C/C=C\CCCC(=O)O)[C@@H](O)C[C@@H]1O,.,.,.,.,31%[4.12 µM],6%[4.12 µM]
COc1ccc(N2CCN(CCCNC(=O)Cn3c(-c4cccs4)cc4ccccc43)CC2)cc1,.,.,.,.,18µM*,23µM*
CCOC(=O)c1nnc2cc(C)nn2c1C,2%,-14,-1%,-2%,8%,-2%
O=C(/C=C/Nc1cccc(C(F)(F)F)c1)c1ccc(Oc2ncccn2)cc1,0%,4,?,-36%,?,23µM*
Cc1cc(C)c(C#N)c(SCC(=O)CC(=O)OC(C)C)n1,0%,-13,3%,-4%,?,4%
COc1cc(SC)ccc1C(=O)Nc1ccccn1,8%,-19,?,0%,-12%,-29%
Cc1ccc(-n2nc(CO)c(C(=O)NCc3cccs3)n2)cc1C,.,.,.,.,-25%,-15%
CCCCn1c(N)c(N(CC(C)C)C(=O)CCCc2nc3ccccc3c(=O)[nH]2)c(=O)[nH]c1=O,1%,7,?,-1%,2%,-22%
CC(C)N(Cc1nc(-c2ccccc2)no1)C(=O)CN(C)S(=O)(=O)c1ccccc1,-3%,-17,?,-3%,-25%,-21%
Cc1ccc(S(=O)(=O)/C=C2\OCc3ccccc32)cc1,.,-12,.,.,-28%,-27%
CCN(CC)S(=O)(=O)c1cccc(S(=O)(=O)c2cccc(S(=O)(=O)N(CC)CC)c2)c1,?,-23,0%,-4%,21µM*,18µM*
CCCc1nc2c3ccccc3ccn2c1CC1CCCCC1,.,0,.,.,?,?
CSc1ncc(C(=O)Nc2c(C)cccc2C)c(-c2ccccc2)n1,.,.,.,.,-11%,-15%
